# Results: PubChem BioAssay (NCI)
# The panel holds about 83,000 compounds, 20% with a hit somewhere; the sample as a whole holds those more often.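 Method: cells in 96-well plates; compound added at one concentration; 48 h incubation; percent growth measured; values under 10 scored active.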 Values without a mark were called inactive. Active and inactive are the calls of the source.
# Key:
# Assay in all cases: NCI-60 one-dose screen, 48 h (100 = growth as untreated, 0 = no growth, -100 = all killed)
# Conditions in all cases: 10 µM unless noted
# NCI-H23 lung = test system: NCI-H23 lung
# NCI-H226 lung = test system: NCI-H226 lung
# NCI-H322M lung = test system: NCI-H322M lung
# HOP-62 NSCLC = test system: HOP-62 NSCLC
# NCI-H460 lung = test system: NCI-H460 lung
# HOP-92 NSCLC = test system: HOP-92 NSCLC
# NCI-H522 lung = test system: NCI-H522 lung
# A549/ATCC NSCLC = test system: A549/ATCC NSCLC
# 786-0 renal = test system: 786-0 renal
# COLO 205 colon = test system: COLO 205 colon
# DU-145 prostate = test system: DU-145 prostate
# K-562 leukemia = test system: K-562 leukemia
# MALME-3M melanoma = test system: MALME-3M melanoma
# MDA-MB-231 breast = test system: MDA-MB-231 breast
# RXF 393 renal = test system: RXF 393 renal
# SF-268 CNS = test system: SF-268 CNS
# SF-295 CNS = test system: SF-295 CNS
# SF-539 CNS = test system: SF-539 CNS
# UACC-257 melanoma = test system: UACC-257 melanoma
# M14 melanoma = test system: M14 melanoma
Compound,growth (NCI-H23 lung),growth (NCI-H226 lung) [%],growth (NCI-H322M lung),growth (HOP-62 NSCLC),growth (NCI-H460 lung),growth (HOP-92 NSCLC),growth (NCI-H522 lung),growth (A549/ATCC NSCLC),growth (786-0 renal),growth (COLO 205 colon),growth (DU-145 prostate),growth (K-562 leukemia),growth (MALME-3M melanoma),growth (MDA-MB-231 breast),growth (RXF 393 renal),growth (SF-268 CNS),growth (SF-295 CNS),growth (SF-539 CNS),growth (UACC-257 melanoma),growth (M14 melanoma)
CCOC(=O)CSc1ncnc2c1c(-c1ccccc1)c(-c1ccccc1)n2-c1ccc(C)cc1,75%,77.8,94.4%,64.8%,76.6%,49.4%,47.3%,72.5%,80.9%,63.7%,74.4%,38%,62.1%,85.7%,105%,86.2%,76.2%,86.2%,51.9%,75.6%
CS(=O)(=O)Nc1cc(-c2ccc3ncnc(Nc4c(Cl)ccc5c4OCO5)c3c2)cnc1Cl,0.217% (active),12.7,-39% (active),9.21% (active),7.13% (active),-10.5% (active),-13.8% (active),-13.7% (active),0.785% (active),-45% (active),6.12% (active),13.6%,-29% (active),1.01% (active),-45.8% (active),-21.5% (active),-29.8% (active),-36.9% (active),-3.47% (active),-9.85% (active)
COc1ccc(/C=N/C2=C(C#N)C(c3cccc(Cl)c3)c3c(ccc4ccccc34)O2)cc1 (stereo not given),53.5%,36,62.7%,49.5%,16.8%,44.8%,3.61% (active),44.9%,19.8%,31.3%,55.7%,11.1%,44.5%,38%,26.5%,45.9%,21.8%,7.29% (active),62.6%,15.6%
COC(=O)c1c2c(c(C)[n+]([O-])c1C)C(=O)C(NCc1ccc(Cl)cc1)=CC2=O,59%,92.6,64.3%,78.2%,51.8%,107%,42%,66.9%,74%,9.79% (active),86.6%,28.7%,-75.4% (active),48.7%,86.6%,76.8%,87.6%,85.3%,17.8%,39.6%
COC(=O)c1cc(-c2ccccc2)[nH]c1N/N=C/c1c(Cl)cccc1Cl,14.2%,37.9,34.6%,-28.2% (active),-3.25% (active),10.5%,-41.9% (active),21.7%,9.31% (active),12.5%,-5.4% (active),-21.8% (active),-15.2% (active),10.5%,-18.7% (active),33.1%,-59.5% (active),-33.3% (active),51%,-12.3% (active)
CCOC(=O)Cn1c(O)c(N=Nc2ccc(S(N)(=O)=O)cc2)c2cc(Br)ccc21,77.1%,85.9,77.7%,65%,44.1%,96.4%,70.8%,30.7%,99.2%,58%,78.7%,65.4%,79.5%,67.6%,43.3%,97.2%,96.8%,16%,96.3%,87.8%
CC1=C(Nc2ccc(N3CCN(C)CC3)cc2)C(=O)c2cncnc2C1=O,72.6%,99,101%,107%,25.2%,-28.6% (active),84.9%,92.6%,107%,124%,81%,9.68% (active),131%,-10.1% (active),118%,102%,103%,94.5%,65.6%,105%
O=c1oc2ccc([N+](=O)[O-])cc2cc1Br,107%,98.4,108%,104%,107%,83.7%,97.9%,108%,112%,105%,109%,102%,107%,109%,108%,103%,98.8%,82.2%,104%,104%
